Experimental data as given in PubChem BioAssay (EPA / NIEHS).
Several values for one entry are separate records, joined by “and”; a condition that tells them apart may be missing. Equal values may be shown once. Results filed as inconclusive are left out. Some compounds were tested as several samples or in several runs, with calls that do not always agree. Activity calls are given as the source filed them. Rule for the calls: active = hit-call score of the fitted dose curve at least 0.9, where 1 is the maximum; inconclusive = response in the unintended direction; inactive = score below 0.9.

Molecular target: Retinoic acid receptor RXR-alpha (Homo sapiens) (UniProt P19793)
Assay: OT_NURR1_NURR1RXRa_1440: Odyssey Thera (OT) 24-hour HEK293T Protein Complementation Assay for Nurr1/retinoid X receptor (RXR) (AID 2283386)
Experimental: OT_NURR1_NURR1RXRa_1440 is a cell-based assay that uses HEK293T, a human kidney cell line, with measurements taken at 24 hours after chemical dosing in a 384-well plate.OT_NURR1_NURR1RXRa_1440 is one of one assay component(s) measured or calculated from the OT_NURR1_NURR1RXRa_1440 assay. It is designed to make measurements of protein fragment complementation, a form of binding reporter, as detected with fluorescence intensity signals by Protein-fragment Complementation technology.Data from the assay component OT_NURR1_NURR1RXRa_1440 was analyzed into 1 assay endpoint. This assay endpoint, OT_NURR1_NURR1RXRa_1440, was analyzed in the positive analysis fitting direction relative to DMSO as the negative control and baseline of activity. Using a type of binding reporter, measures of receptor for gain-of-signal activity can be used to understand the binding at the pathway-level as they relate to the gene RXRA. Furthermore, this assay endpoint can be referred to as a primary readout, because the performed assay has only produced 1 assay endpoint. To generalize the intended target to other relatable targets, this assay endpoint is annotated to the nuclear receptor intended target family, where the subfamily is non-steroidal.
Protein-fragment complementation assay, or PCA, is a method for the identification and quantification of protein-protein interactions. In the PCA, the proteins of interest ("bait" and "prey") are each covalently linked to fragments of a third protein (e.g. DHFR, which acts as a "reporter"). Interaction between the bait and the prey proteins brings the fragments of the reporter protein in close proximity to allow them to form a functional reporter protein whose activity can be measured.

Retinoic acid receptor RXR-alpha (Homo sapiens), sequence (P19793 whole entry, looked up): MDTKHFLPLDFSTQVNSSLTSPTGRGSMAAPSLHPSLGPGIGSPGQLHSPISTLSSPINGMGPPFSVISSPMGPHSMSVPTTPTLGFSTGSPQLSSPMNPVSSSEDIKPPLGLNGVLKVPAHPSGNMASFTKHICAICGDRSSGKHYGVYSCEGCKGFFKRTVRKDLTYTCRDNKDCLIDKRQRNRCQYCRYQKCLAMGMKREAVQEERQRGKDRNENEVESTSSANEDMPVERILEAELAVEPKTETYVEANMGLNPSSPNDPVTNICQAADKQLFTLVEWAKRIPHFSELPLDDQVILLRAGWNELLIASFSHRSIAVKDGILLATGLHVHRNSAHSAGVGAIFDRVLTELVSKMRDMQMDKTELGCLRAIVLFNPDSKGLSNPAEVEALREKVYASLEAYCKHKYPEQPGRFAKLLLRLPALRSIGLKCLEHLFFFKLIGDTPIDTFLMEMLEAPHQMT

SMILES | outcome | AC50
O=C(O)COc1nc(Cl)c(Cl)cc1Cl | inactive | 
COc1nc(NC(C)C)nc(NC(C)C)n1 | inactive | 
C=CC1(C)OC(=O)N(c2cc(Cl)cc(Cl)c2)C1=O (stereo not given) | inactive | 
CCCCOC(=O)c1ccccc1C(=O)OCCCC | inactive | 
C=CCC1=C(C)C(OC(=O)C2C(C=C(C)C)C2(C)C)CC1=O (stereo not given) | inactive | 84.5 µM (active) and 83.5 µM (active)
CC(C)(C)c1ccc(CSc2cnn(C(C)(C)C)c(=O)c2Cl)cc1 | inactive | 
Fc1ccc(Oc2ccnc3cc(Cl)cc(Cl)c23)cc1 |  | 70.8 µM (active) and 65.4 µM (active)
CCNc1nc(Cl)nc(NCC)n1 | inactive | 
CCNc1nc(Cl)nc(NC(C)C)n1 | inactive | 
CNC(=S)S | inactive | 
Cc1ccc(-c2c(Cl)nc(C#N)n2S(=O)(=O)N(C)C)cc1 | inactive | 
COP(N)(=O)SC (stereo not given) | inactive | 
C#CCOS(=O)OC1CCCCC1Oc1ccc(C(C)(C)C)cc1 (stereo not given) | inactive | 31.6 µM (active)
CCOC(=O)C(Cl)Cc1cc(-n2nc(C)n(C(F)F)c2=O)c(F)cc1Cl (stereo not given) | inactive | 
CCc1nn(C)c(C(=O)NCc2ccc(C(C)(C)C)cc2)c1Cl |  | 11.6 µM (active)
O=C(O)c1nc(Cl)ccc1Cl | inactive | 
COc1cnc(OC)n2nc(NS(=O)(=O)c3c(OCC(F)F)cccc3C(F)(F)F)nc12 | inactive | 
CON(C)C(=O)Nc1ccc(Cl)c(Cl)c1 | inactive | 

SMILES | outcome | AC50
CCCCC(CC)COC(=O)c1ccccc1C(=O)OCC(CC)CCCC (stereo not given) | inactive | 
C=CCC1=C(C)[C@@H](OC(=O)[C@@H]2[C@@H](C=C(C)C)C2(C)C)CC1=O | inactive | 80.6 µM (active)
CC1=C(C(=O)Nc2ccccc2)SCCO1 | inactive | 
Oc1ccccc1-c1ccccc1 | inactive | 
CCOP(=S)(OCC)SCn1c(=O)oc2cc(Cl)ccc21 | inactive | 
CCON=C(CC)C1=C(O)CC(c2c(C)cc(C)cc2C)CC1=O (stereo not given) | inactive | 
CC(Oc1ccc(Cl)cc1Cl)C(=O)O (stereo not given) | inactive | 
COC(=O)C=C(C)OP(=O)(OC)OC | inactive | 
CNC(=O)ON=CC(C)(C)SC | inactive | 
CCCCNC(=O)OCC#CI |  | 11.7 µM (active)
COC(=O)c1ccccc1C(=O)OC | inactive | 
CC(C)Oc1cc(-n2nc(C(C)(C)C)oc2=O)c(Cl)cc1Cl | inactive | 74.7 µM (active)
COC(=O)N(OC)c1ccccc1COc1ccn(-c2ccc(Cl)cc2)n1 | inactive | 
COc1ccc(C(c2ccc(OC)cc2)C(Cl)(Cl)Cl)cc1 | inactive | 
CCOc1cc(Oc2ccc(C(F)(F)F)cc2Cl)ccc1[N+](=O)[O-] | inactive | 
N#Cc1nn(-c2c(Cl)cc(C(F)(F)F)cc2Cl)c(N)c1S(=O)C(F)(F)F (stereo not given) | inactive | 
Cc1cc(Cl)ccc1OCC(=O)O | inactive | 
COP(=S)(OC)Oc1nc(Cl)c(Cl)cc1Cl | inactive | 
